Results filed as inconclusive are left out. Values without a mark were called inactive. Calls of active or inactive are those of the source. Calls follow the shape of the dose curve; as a rule, active = well fitted activation curve with a large enough effect; inconclusive = small, poorly fitted or top-dose-only effect; inactive = flat fitted curve, though single readings scatter.
assay: qHTS Assay for NPC1 Promoter Activators: Initial hit validation from the primary screen; details: Huh7 NPC1 promoter-luciferase reporter, luminescence, 24 h; series mostly up to 46.1 µM; activity, positive = activation: at the top concentration;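 as to activity, positive = activation: reporter driven by the mutant form of the NPC1 promoter; % of control where 0% means no effect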
Summary of the method: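 Promoter activation measured as luciferase luminescence (Amplite reagent, 10 minutes ambient) after 24 hours' compound exposure at 37C. Cells: NPC1-luciferase Huh7, 1500 per well, reduced-serum OP-MEM I plus 10% FBS.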
Potency is read from the fitted curve at half-maximal effect.

In the case of CCOC(=O)CSc1nc2cc(C)ccc2cc1C#N, the Potency is reported as 499 nM (active).
With CCCCCCOc1ccc(OC(=O)c2cccnc2)cc1 the Potency was 19900 nM (active).
For N#C/C(=N\Nc1ccc(Cl)cc1)C(=N)N1CCCCC1, the Potency was 281 nM (active).

Point of comparison: Cc1ccc(C)c(Nc2cc(C)nc3ncnn23)c1, “activity, positive = activation” value -7.93%. Against it:
- CCC(C)(C)NC(=O)C(c1ccc(OC)cc1)N(Cc1cccs1)C(=O)CCC(=O)Nc1cc(C)on1 (centres undefined) — lower, -17%
- Cc1ccc(C(=O)NC2CCN(CC(=O)Nc3c(C)cc(C)cc3C)CC2)cc1 — higher, -6.42%
- CCN(C(=O)COC(=O)c1ccc(C=O)cc1)c1c(N)n(Cc2ccccc2)c(=O)[nH]c1=O — higher, -1.43%
- Nc1nc(SCCO)[nH]c(=O)c1NC(=O)c1ccco1 — higher, 2.14%
- COCc1cc(C)nc(N/N=C/c2ccc(-c3ccc(Cl)cc3[N+](=O)[O-])o2)c1C#N — higher, 3.22%
- CCC(=O)N1c2ccccc2NC2=C(C(=O)CCC2)C1c1ccc(N(C)C)cc1 (centres undefined) — higher, -2.04%
- C=CCOC(=O)N1CCN(c2cccc(C(F)(F)F)c2)CC1 — higher, -3.82%
- CCOC(=O)c1ccccc1NC(=O)CSc1nnc(Cc2cccn2C)n1-c1ccc(F)cc1 — lower, -12.2%
- O=C(CCCC(=O)N(CC(=O)NC1CCCCC1)c1cccc(F)c1)Nc1ccccn1 — higher, 5.64%
- O=C(NCC1CCCO1)C(c1ccc(F)cc1)N(Cc1ccc2c(c1)OCO2)C(=O)c1ccc(CN2CCOCC2)o1 (centres undefined) — higher, 3.75%

Source: PubChem BioAssay AID493203 (National Center for Advancing Translational Sciences (NCATS), 2011)
